According to PubChem BioAssay (NCATS):
Records with an inconclusive call do not appear. Activity calls are given as the source filed them. Unless noted, calls follow the shape of the dose curve; as a rule, active = well fitted curve in the direction sought with a large enough effect; inconclusive = small, poorly fitted or top-dose-only effect, or another doubt; inactive = no such curve, though single readings can be large; an effect the other way counts as inactive or inconclusive.

Assays:
[1] = Cell Viability - Jurkat (AID 426;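 active = dose-dependent loss of cell ATP signal giving a full or clear fitted curve, ranked by lower potency value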; also: potency is read from the fitted curve at half-maximal effect); conditions: qHTS
In short: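 Seed 5000 Jurkat E6-1 cells/well; add compound; incubate 40 hr at 37 °C; add CellTiter-Glo; wait 20 min at room temperature; read luminescence. Fit concentration-response with Hill equation for AC50.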

[2] = Cell Viability - Hek293 (AID 427;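 active = compounds whose dose-response curve shows a full or clear partial loss of cell viability, called from curve shape rather than a numeric limit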;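 also: potency is read from the fitted curve at half-maximal effect; cells exposed to compound for 40 hours at 37 °C before reading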); conditions: qHTS
In short: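 qHTS, human embryonic kidney (adenovirus-transformed) cells; 40 hr cpd, 37 °C; CellTiter-Glo ATP luminescence. Norm: DMSO = 0, 100 uM tamoxifen = 100% inhibition. Hill-fit AC50.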

[3] = Cell Viability - HepG2 (AID 433; calls by dose curve;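 also: potency is read from the fitted curve at half-maximal effect; potency for ATP loss meaning cytotoxicity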); conditions: qHTS
In short: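 HepG2 cells, 1500 per well, treated 40 hr at 37 °C in complete medium; viability from intracellular ATP by CellTiter-Glo luminescence. Normalized to DMSO and 100 uM tamoxifen; AC50 from Hill fit of qHTS concentration-response.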

[4] = Cell Viability - MRC5 (AID 434; calls by dose curve;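 also: potency is read from the fitted curve at half-maximal effect; potency reflects cytotoxicity seen as loss of intracellular ATP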); conditions: MRC5 lung fibroblast viability, qHTS
In short: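 qHTS cytotoxicity in human lung fibroblast MRC5 cells; 40 hr treatment, 37 °C; cellular ATP by luciferase luminescence; DMSO = 0%, 100 uM tamoxifen = 100% inhibition; Hill-fit AC50.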

[5] = Cell Viability - SK-N-SH (AID 435; calls by dose curve;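 also: potency is read from the fitted curve at half-maximal effect; compound exposure lasted 40 h at 37 °C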); conditions: SK-N-SH neuroblastoma cell viability qHTS
In short: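 SK-N-SH neuroblastoma cells (1500/well) treated 40 h at 37 °C in complete medium; viability read as cellular ATP by CellTiter-Glo luminescence. Normalized to DMSO and 100 uM tamoxifen; AC50 from Hill fits of qHTS concentration-response.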

[6] = Cell Viability - N2a (AID 540); conditions: N2a mouse neuroblastoma cell viability; at 92.2 µM (top of the series);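 also: plate controls were DMSO alone for no effect and tamoxifen control for full effect; nearly all actives have a fitted effect of over 45% in size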
In short: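 First, 1500 N2a cells per well incubate 5 hr at 37 °C; next, compounds are added and incubated 40 hr at 37 °C; finally CellTiter-Glo is added and luminescence read after 20 min, with AC50 derived by Hill modeling.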

[7] = Cell Viability - HUV-EC-C (AID 542); also: % is scaled to controls: 0 for no effect and ±100 for the full control effect; nearly all actives have a fitted effect of over 35% in size
In short: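 Decrease in cellular ATP, quantified by luciferase luminescence, reflects toxicity in normal human vascular endothelial HUV-EC-C cells given compound for 40 hr in complete culture medium. Values are AC50s from concentration-response curves.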

[8] = Cell Viability - H-4-II-E (AID 543); also: % is scaled to controls: 0 for no effect and ±100 for the full control effect; nearly all actives have a fitted effect of over 35% in size
In short: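 Here, cytotoxicity is measured in the rat hepatoma line H-4-II-E as loss of intracellular ATP after 40 hr compound treatment, detected by luciferase luminescence.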

[9] = Cell Viability - SH-SY5Y (AID 544); conditions: SH-SY5Y neuroblastoma cell viability; viability change, negative = cytotoxic: at 92.2 µM (top of the series); also: nearly all actives have a fitted effect of over 55% in size
In short: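 Cytotoxicity is scored as a concentration-dependent fall in intracellular ATP in human SH-SY5Y cells treated 40 hr in complete culture medium. Potency is expressed as AC50 from a Hill equation fit.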

[10] = Cell Viability - Renal Proximal Tubule (AID 545); conditions: renal proximal tubule cells viability; at 91.7 µM (top of the series), primary cells of rat origin unless noted; also: nearly all actives have a fitted effect of over 40% in size
In short: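 Rat renal proximal tubule primary cells, 1000/well, exposed to compounds for 40 hr at 37 °C in complete medium; cellular ATP read by CellTiter-Glo luminescence. AC50 from concentration-response fitted with standard Hill equation.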

[11] = Cell Viability - Mesenchymal (AID 546);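 also: cells exposed to compound for 40 hours before reading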
In short: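 AC50 values reflect the drop in intracellular ATP in a human kidney mesenchymal line derived from normal glomeruli. Treatment lasts 40 hr at 37 °C in complete medium, and the signal comes from CellTiter-Glo luminescence.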

[12] = Cellular Toxicity (caspase-3) HepG2 (AID 654);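 also: cells exposed to compound for 16 hours before reading; 0% = DMSO alone and 100% = caspase signal from 100 µM tamoxifen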
In short: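 qHTS, HepG2, 1500 cells/well, complete medium; cpd 16 h 37 °C; Caspase-Glo 3/7, 20 min RT; lum. Norm: DMSO vs 100 uM tamoxifen; AC50 Hill fit.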

[13] = Cellular Toxicity (caspase-3) Jurkat (AID 655); conditions: Jurkat caspase-3 activation, luminescence, DMSO = 0%, tamoxifen = 100%; at 92.2 µM (top of the series);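 also: cells exposed to compound for 16 h at 37 °C before reading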
In short: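 Jurkat cells (5000/well) in complete medium exposed 16 h at 37 C; caspase-3/7 activity read by Caspase-Glo luminescence after 20 min at room temperature. Normalized to DMSO and 100 uM tamoxifen; AC50 from Hill fits.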

[14] = Cellular Toxicity (caspase-3) HUV-EC-C (AID 656)
In short: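 HUV-EC-C cells (1000/well) in complete medium, compound-treated 16 h at 37 °C; caspase-3/7 activity read by Caspase-Glo 3/7 luminescence. Normalized to DMSO (basal) and 100 uM tamoxifen (100%); AC50 from Hill-equation concentration-response fits.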

[15] = Cellular Toxicity (caspase-3) SHSY5Y (AID 657)
In short: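 SH-SY5Y human neuroblastoma cells, 1500/well, exposed to compound for 16 hours at 37 °C in complete medium. Caspase-3/7 activity read by Caspase-Glo luminescence after 1 hr at room temperature, normalized to DMSO and 10 uM staurosporine; AC50 from Hill fit.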

[16] = Cellular Toxicity (caspase-3) BJ (AID 658)
In short: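 Readout: Caspase-Glo 3/7 luminescence increase in BJ cells after 16 hr treatment at 37 °C. Staurosporine and tamoxifen served as positive controls; AC50 values came from Hill modelling of data normalized to DMSO and 10 uM staurosporine.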

[17] = Cellular Toxicity (caspase-3) MRC-5 (AID 659)
In short: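 Concentration-dependent caspase 3/7 activation is measured in human normal lung fibroblasts (MRC-5) following 16-hour treatment. AC50 values come from standard Hill-equation modeling of luminescence normalized to DMSO and 10 uM staurosporine.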

[18] = Cellular Toxicity (caspase-3) SK-N-SH (AID 661)
In short: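 Caspase 3/7 activation is measured as a luminescence increase from aminoluciferin released by substrate cleavage in SK-N-SH cells after 16 hr compound treatment; values are AC50 from concentration-response curves.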

[19] = Cellular Toxicity (caspase-3) H-4-II-E (AID 663);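 also: cells exposed to compound for 16 hr before readout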
In short: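 Apoptosis induction is scored as increased luminescence from caspase 3/7 substrate cleavage in rat hepatoma H-4-II-E cells exposed to compound for 16 hr. Activity is scaled between DMSO and 100 uM tamoxifen.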

[20] = Cellular Toxicity (caspase-3) Hek293 (AID 664);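 also: cells exposed to compound for 16 h at 37 °C before readout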
In short: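 Activation of caspase-3/7 is measured as increased luminescence from cleaved peptide-aminoluciferin substrate in HEK293 cells treated 16 hours at 37 °C. AC50 values come from Hill-equation fits of concentration-response data.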

[21] = Cellular Toxicity (caspase-3) N2a (AID 665); conditions: N2a cells, luminescence, normalized: DMSO 0%, 10 µM staurosporine 100%; at 92.2 µM (top of the series);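 also: compound exposure lasted 16 h at 37 °C before readout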
In short: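 Plated mouse neuroblastoma N2a cells received titrated compounds for 16 h in complete medium. Caspase activity was then detected with a peptide-aminoluciferin luminescent reagent.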

[22] = Cellular Toxicity (caspase-3) NIH 3T3 (AID 666);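 also: caspase signal read after 16 h compound exposure; 0% = DMSO basal and 100% = 100 µM tamoxifen stimulation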
In short: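 Concentration-response qHTS in NIH 3T3 mouse fibroblasts scores caspase-3/7 activation as rising luminescence after 16 hr compound exposure. Signals are scaled between DMSO-only and 100 uM tamoxifen.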

[23] = Cellular Toxicity (caspase-3) Renal Proximal Tubule (AID 667); conditions: renal proximal tubule cells; at 91.7 µM (top of the series), primary cells freshly taken from rat, solvent-only wells 0%, staurosporine 100% unless noted;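 also: cells exposed to compound for 16 hours at 37 °C before detection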
In short: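 Freshly isolated primary rat kidney proximal tubule cells, 1000/well, treated 16 hr at 37 °C, then Caspase-Glo 3/7 luminescence after 1 hr. Normalized to DMSO and 10 uM staurosporine; AC50 from Hill fit.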

CCCOC(=O)c1ccccc1C(=O)OCCC
inactive: Potency [1] > 92 µM | Potency [2] > 92 µM | Potency [3] > 92 µM | Potency [4] > 92 µM | Potency [5] > 92 µM | activity change, negative = cytotoxicity [6] -15% | Potency [7] | Potency [8] | Potency [9] | activity change, negative = cytotoxicity [10] -1.75% | outcome [11] | outcome [12] | caspase-3 activation [13] -1.2% | outcome [14] | outcome [15] | outcome [16] | outcome [17] | outcome [18] | outcome [19] | outcome [20] | caspase-3 activation [21] 2.99% | outcome [22] | caspase-3 activation [23] 0.709%
